Inconclusive results are not listed. Entries that show only a call come without a potency. The source made the active and inactive calls. Unless noted, calls follow the shape of the dose curve; as a rule, active = well fitted curve in the direction sought with a large enough effect in the repeat runs; inconclusive = weak or mixed curves; inactive = no such curve, though single readings can be large; an effect the other way counts as inactive or inconclusive.
Assays:
[1] = qHTS assay to identify small molecule HDAC inhibitors (AID 1259364); also: potency is read from the fitted curve at half-maximal effect;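 also: wild-type HCT-116 cells with endogenous class I/II HDAC activity; nearly all actives have a fitted effect of over 45% in size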
How it was run: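 Cells (HCT-116, wild type) are seeded at 1,500 per well, incubated overnight, treated with compound in DMSO for 2 hr, then developed with HDAC-Glo I/II reagent for 30 min at room temperature.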

[2] = qHTS assay to identify small molecule HDAC inhibitors - cell viability counter screen (AID 1259365); also: series mostly up to about 92 µM; nearly all actives have a fitted effect of over 50% in size
How it was run: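 HCT-116 (wild type), 1,500 cells/well, overnight 37C/5% CO2; compound in DMSO 2hr; CellTiter-Glo 30min RT; luminescence read.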

[3] = qHTS assay to identify small molecule agonists of the sonic hedgehog signaling (Shh) pathway - cell viability counter screen (AID 1259366); also: nearly all actives have a fitted effect of over 50% in size; also: potency is read from the fitted curve at half-maximal effect
How it was run: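 CellTiter-Fluor fluorescence read-out, 1 hr at 37C, added after 23hr compound exposure. Cells: 3T3 Gli1-Luc, an NIH/3T3 clone with stably integrated Gli1-Luc reporter, plated 4hr before compound.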

[4] = qHTS assay to identify small molecule agonists of the sonic hedgehog signaling (Shh) pathway (AID 1259368; calls by dose curve;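 also: NIH/3T3-derived 3T3Gli1-Luc cells carrying a stable Gli1-driven firefly luciferase reporter; series mostly up to about 92 µM; nearly all actives have a fitted effect of over 15% in size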)
How it was run: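 Cells of a mouse NIH/3T3 clone stably expressing luciferase under the Gli1 transcriptional response element are exposed to test chemicals for 24 hr at 37 C. Pathway activation is detected as a rise in luminescence.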

[5] = qHTS assay to identify small molecule antagonists of the sonic hedgehog signaling (Shh) pathway (AID 1259369; calls by dose curve; also: nearly all actives have a fitted effect of over 45% in size; also: potency is read from the fitted curve at half-maximal effect)
How it was run: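 Cells are plated and held 4hr at 37 C, compounds (DMSO) are pinned in, conditioned medium is added to stimulate the pathway, and after 24hr luciferase reagent is added for 30min before luminescence is read.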

[6] = target: Estrogen receptor beta (Homo sapiens) (UniProt Q92731); assay: qHTS assay to identify small molecule agonists of the estrogen receptor beta (ER-beta) signaling pathway (AID 1259377; active = well fitted activation curve with a large enough effect in the signal ratio in the repeat runs, not every such curve was filed as active; the % refers to the signal ratio)
Sequence of Estrogen receptor beta (Homo sapiens) (Q92731 whole entry, looked up): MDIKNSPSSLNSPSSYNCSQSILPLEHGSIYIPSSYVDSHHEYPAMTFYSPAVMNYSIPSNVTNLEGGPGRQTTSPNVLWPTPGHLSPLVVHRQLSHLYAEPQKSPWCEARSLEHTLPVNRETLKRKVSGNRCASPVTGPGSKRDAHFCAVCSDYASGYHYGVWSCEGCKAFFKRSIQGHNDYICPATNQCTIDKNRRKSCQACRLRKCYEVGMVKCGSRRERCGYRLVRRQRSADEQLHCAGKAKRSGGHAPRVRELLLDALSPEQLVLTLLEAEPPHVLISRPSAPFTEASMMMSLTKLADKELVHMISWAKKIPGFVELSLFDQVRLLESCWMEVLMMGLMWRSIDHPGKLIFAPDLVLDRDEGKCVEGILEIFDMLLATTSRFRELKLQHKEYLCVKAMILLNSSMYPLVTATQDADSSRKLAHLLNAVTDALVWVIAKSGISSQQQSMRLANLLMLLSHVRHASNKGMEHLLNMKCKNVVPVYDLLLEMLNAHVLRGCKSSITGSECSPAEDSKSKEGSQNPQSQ
How it was run: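 Beta-lactamase reporter readout: fluorescence of LiveBLAzer B/G FRET substrate after 2 h at room temperature, following 16 h compound treatment of ER-beta-UAS-bla HEK293T cells at 37C in 2% charcoal-stripped FBS medium.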

[7] = qHTS assay to identify small molecule antagonists of the sonic hedgehog signaling (Shh) pathway - cell viability counter screen (AID 1259367); also: nearly all actives have a fitted effect of over 55% in size; also: potency is read from the fitted curve at half-maximal effect
How it was run: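 Viability was read by CellTiter-Fluor fluorescence in the same wells, reagent added 23 hr into compound treatment and incubated 1 hr at 37C. The 3T3 Gli1-Luc reporter cells (2,000/well) received conditioned medium after compound and ran 24 hr.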

Row | SMILES | Potency [1] | Potency [2] | Potency [3] | Potency [4] | Potency [5] | Potency [6] | Potency [7]
1 | COc1cccc(OC)c1C(=O)O | inactive | inactive | inactive | inactive | inactive | inactive | 
2 | Cc1ccc(O)c(N)c1 |  | inactive | 43.3 µM (active) | inactive | 8.64 µM (active) |  | 27.3 µM (active)
3 | Nc1ccc(Oc2ccc(Cl)cc2)cc1 | inactive | inactive |  | inactive |  |  | inactive
4 | Cc1cccc2cccnc12 | inactive |  | inactive | inactive | inactive |  | inactive
5 | S=C([S-])NCCNC(=S)[S-].S=C([S-])NCCNC(=S)[S-].[Mn+2].[Zn+2] | inactive |  |  | inactive |  | inactive | inactive
6 | Clc1ccnc(Cl)n1 | inactive |  | inactive | inactive |  | inactive | 
7 | CC[C@H](C)COC(=O)/C=C/c1ccc(N=Cc2ccc(OC)cc2)cc1 |  | inactive | inactive | inactive | inactive |  | inactive
8 | CN1CCN(Cc2cc(-c3ccc4[nH]c(=O)oc4c3)co2)[C@@H](c2ccc(F)cc2)C1 | inactive | inactive |  | inactive | 4.16 µM (active) |  | 
9 | O=C1OC2(c3ccc(O)cc3Oc3cc(O)ccc32)c2ccc(N=C=S)cc21 | inactive | inactive |  | inactive | inactive |  | inactive
10 | Cc1ccc(O)c(O)c1 | inactive |  |  | inactive | 5.29 µM (active) | inactive | 21.1 µM (active)
11 | C=CCn1c(=O)n(CC=C)c(=O)n(CC=C)c1=O | inactive | inactive | inactive | inactive |  | inactive | inactive
12 | Cc1ccc(C(=O)O)cc1 | inactive | inactive |  | inactive | inactive |  | inactive
13 | CCCC(=O)OCCc1ccccc1 | inactive | inactive | inactive | inactive | inactive | inactive | inactive
14 | COc1cc(S(=O)(=O)O)c(C)cc1N=Nc1c(O)ccc2cc(S(=O)(=O)O)ccc12 | inactive |  | 27.3 µM (active) | inactive | inactive |  | 24.3 µM (active)
15 | O=S(=O)(O)c1ccc(N=Nc2c(O)ccc3ccccc23)cc1 | 0.686 µM (active) |  | 27.3 µM (active) | inactive |  | inactive | 
16 | c1ccc(C(O[C@@H]2CCCN(CCc3ccc4c(c3)OCO4)C2)c2ccccc2)cc1 | inactive |  | inactive | inactive |  | inactive | 
17 | Sc1nc2ccccc2s1 |  | inactive | inactive | inactive | 54.5 µM (active) | inactive | 

Row | SMILES | Potency [1] | Potency [2] | Potency [3] | Potency [4] | Potency [5] | Potency [6] | Potency [7]
18 | CCCCCC(C)OC(=O)COc1ccc(Cl)c2cccnc12 (centres undefined) | inactive | inactive | inactive | inactive | 54.5 µM (active) |  | 
19 | CCC(C)[O-].CCC(C)[O-].CCOC(=O)/C=C(/C)[O-].[Al+3] | inactive | inactive |  | inactive | inactive |  | inactive
20 | O=[N+]([O-])c1ccc(O)cc1C(F)(F)F | inactive | inactive | inactive | inactive |  | inactive | inactive
21 | O=[N+]([O-])c1ccc(F)c(Cl)c1 | inactive |  | inactive | inactive |  | inactive | inactive
22 | C/C=C/C=C/COC(=O)C(C)C | inactive | inactive | inactive | inactive | 30.6 µM (active) |  | 
23 | O=C(O)CCN(C1(C(=O)NO)CCCC1)S(=O)(=O)c1ccc(Oc2ccc(F)cc2)cc1 | inactive | inactive |  | inactive |  | inactive | inactive
24 | CC/C=C\CCCCCO | inactive | inactive | inactive | inactive |  | inactive | inactive
25 | O=C(/C=C/c1ccc(O)c(O)c1)O[C@@H](C(=O)O)[C@@H](OC(=O)/C=C/c1ccc(O)c(O)c1)C(=O)O | inactive |  |  | inactive |  |  | 
26 | CN(C)Cc1cc(C(C)(C)C)c(O)c(C(C)(C)C)c1 | inactive | inactive | inactive | inactive |  |  | 
27 | COCCOc1cc2cc(C(=O)NC3CCN(C(C)C)CC3)n(CC(=O)Nc3ccc(Cl)cn3)c2cn1 | inactive |  |  | inactive |  | inactive | inactive
28 | O=c1[nH]c2ccccc2n1CCCN1CCN(C(c2ccccc2)c2ccccc2)CC1 | inactive | inactive |  | inactive | 3.35 µM (active) |  | 
29 | CCCNCCC | inactive | inactive | inactive | inactive | inactive | inactive | 
30 | CNC(=O)c1ccccc1Sc1ccc2c(/C=C/c3ccccn3)n[nH]c2c1 |  |  |  | inactive |  |  | 
31 | CN1CCC[C@@H]1CCO[C@](C)(c1ccccc1)c1ccc(Cl)cc1 | inactive | inactive | 23.7 µM (active) | inactive |  |  | 
32 | CC1(C)CCC[C@]2(C)[C@H]3CCO[C@]3(C)CC[C@@H]12 | inactive | inactive | inactive | inactive | inactive |  | 
33 | O=c1oc2cc(O)ccc2c2oc3cc(O)ccc3c12 | 9.29 µM (active) |  |  |  | 13.1 µM (active) |  | inactive
34 | CCCCCCCCCCCCOC(=O)c1ccc(O)cc1 | inactive | inactive |  | inactive | inactive | inactive | inactive

Source: PubChem BioAssay (Tox21)
